# In the library only some 2.6% were active in any assay of this set; here they are far more common.
# uPA generation: blocks generation of uPA at the cell surface | Potency, µM (doses to about 38.3 µM), for the others: at the highest dose activity change, negative = inhibition, usual class: inhibitors | cell surface uPA generation assay, qHTS | 330,000 tested, 0.31% active | AID 540303; active = well fitted inhibition curve with a large enough effect; inconclusive = small, poorly fitted or top-dose-only effect; inactive = no such curve, though single readings can be large or run the other way; tested in mouse RAW 264.7 cells; also: potency is read from the fitted curve at half-maximal effect; % is scaled to controls: 0 for no effect and ±100 for the full control effect; nearly all actives have a fitted effect of over 55% in size
# HepG2 tox-1: kills HepG2 cells in TGF-b inhibitor counter-screen | HepG2 CAGA-GFP viability, ATP luminescence, 18 h | Potency, µM (titrated, usually from 46.1 µM), inactives show at the highest dose activity change, negative = cytotoxicity, actives largely listed as cytotoxic | 410,000 tested, 0.76% active; also: potency is read from the fitted curve at half-maximal effect
#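 CellTiter-Glo luminescence gave cytotoxicity after 18 hours at 37 degrees C. The cells were HepG2 CAGA-GFP in 1% FBS DMEM, stimulated with 500 pg/mL TGF-beta after compound addition. %Activity was normalised to no-cell wells (complete cell-killing) and DMSO (no toxicity), and curves were fitted and classified.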
# Giardia kill: Giardia lamblia killing; Giardia lamblia trophozoite viability; activity change, % at 7.66 µM, hits read low; 340,000 tested, 0.15% active; in the data active = activity change below about -80%; inconclusive = between about -30% and that limit;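 also: parasites exposed to compound for two days anaerobically before the ATP read; % is scaled to controls: 0 for no effect and ±100 for the full control effect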
#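 Giardia trophozoites, 100 cells per well, were exposed to compounds for 48 hrs at 37 deg C under anaerobic conditions; viability was then read as ATP content by bioluminescence after 15-30 min at room temperature.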
# TGFb SMAD3 inh: TGF-b pathway inhibition; Potency, µM (highest dose often 46.1 µM), inactives show top-dose activity, negative = inhibition, most hits filed as inhibitors; HepG2 CAGA-GFP TGF-b/SMAD3 reporter, GFP fluorescence, 18 h; TGF-beta stimulated, 500 pg/mL final; 410,000 tested, 1.2% active; also: potency is read from the fitted curve at half-maximal effect; % is scaled to controls: 0 for no effect and ±100 for the full control effect; nearly all actives have a fitted effect of over 65% in size
#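 Per well, imaged GFP fluorescence of HEPG2 CAGA-GFP cells gives the signal; cells get compound, then TGF-beta (500 pg/mL final), 18 h at 37 degrees C; %Activity versus -TGF-beta and +DMSO controls.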
# S2 tox: cell viability loss in ATXN counter-screen | S2 cells (HEK-293 line with an ATXN2-luciferase reporter) viability, CellTiter-Fluor protease fluorescence, 24 h | Potency, µM (series often up to 56.7 µM), most hits filed as cytotoxic | 400,000 tested, 0.49% active; also: potency is read from the fitted curve at half-maximal effect; nearly all actives have a fitted effect of over 40% in size
# ATXN2 expr inh: reduces ATXN2 reporter expression in HEK-293 cells; 360,000 tested, 0.72% active; HEK-293 ATXN2-luciferase reporter, luminescence, 24 h; Potency, µM (titrated, usually from 57 µM), without a hit: at the highest dose activity change, negative = inhibition, hits mostly inhibitors; also: potency is read from the fitted curve at half-maximal effect; % is scaled to controls: 0 for no effect and ±100 for the full control effect; nearly all actives have a fitted effect of over 55% in size
#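 ATXN2-luciferase reporter cells (luciferase flanked by upstream and downstream ATXN2 gene portions) were treated 24 h at 37 °C with compounds at up to 57 uM. SteadyGlo luminescence gave expression; GF-AFC fluorescence gave viability.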
# TGFb CAGA inh: confirmation of TGF-b signaling inhibitors in HepG2 reporter cells | HepG2 CAGA-GFP TGF-b reporter, GFP fluorescence, 18 h; cells stimulated with TGF-beta, 500 pg/mL | shares compounds with TGFb SMAD3 inh | 1,600 tested, 63% active | Potency, µM (titrated, usually from 46.1 µM), without a hit: at the top dose activity, negative = inhibition, most hits filed as inhibitors; also: potency is read from the fitted curve at half-maximal effect; % is scaled to controls: 0 for no effect and ±100 for the full control effect; nearly all actives have a fitted effect of over 65% in size
# HepG2 tox-2: HepG2 cytotoxicity, TGF-b inhibitor counterscreen; shares compounds with TGFb SMAD3 inh; HepG2 CAGA-GFP viability, ATP luminescence, 18 h; cells stimulated with TGF-beta, 500 pg/mL; Potency, µM (series often up to 46.1 µM), without a hit: at the highest dose activity, negative = cytotoxicity, usual class: inhibitors; 1,600 tested, 27% active; also: potency is read from the fitted curve at half-maximal effect; % is scaled to controls: 0 for no effect and ±100 for the full control effect; nearly all actives have a fitted effect of over 70% in size
# CCL64 TGFb inh: blocks TGF-b signaling in CCL64 reporter cells | shares compounds with TGFb SMAD3 inh | CCL64 CAGA-GFP reporter, TGF-b stimulated, GFP fluorescence, 18 h | Potency, µM (titrated, usually from 46.1 µM), for the others: top-dose activity, negative = inhibition, hits mostly inhibitors | 1,600 tested, 41% active | AID 720536; also: potency is read from the fitted curve at half-maximal effect; nearly all actives have a fitted effect of over 65% in size
# TGFb COP inh: TGF-b inhibition validated with COP promoter; shares compounds with TGFb SMAD3 inh; HepG2 COP-GFP TGF-b reporter, GFP fluorescence, 18 h; cells stimulated by added recombinant TGF-beta; Potency, µM (top dose mostly 46.1 µM), without a hit: at the top dose activity, negative = inhibition, actives largely listed as inhibitors; 1,600 tested, 3% active; AID 720537; also: potency is read from the fitted curve at half-maximal effect; nearly all actives have a fitted effect of over 70% in size
# Starred values were filed as active, the others as inactive; i = inactive; ? = inconclusive; . = not tested or not shown. Unless noted, calls follow the shape of the dose curve; as a rule, active = well fitted curve in the direction sought with a large enough effect; inconclusive = small, poorly fitted or top-dose-only effect, or another doubt; inactive = no such curve, though single readings can be large; an effect the other way counts as inactive or inconclusive.
SMILES,uPA generation,HepG2 tox-1,Giardia kill,TGFb SMAD3 inh,S2 tox,ATXN2 expr inh,TGFb CAGA inh,HepG2 tox-2,CCL64 TGFb inh,TGFb COP inh
CCOc1cc(/C=C2\COc3ccccc3C2=O)cc(Br)c1OCC(=O)N(C)C,-1.4%,12.6µM*,-13.5,3.55µM*,.,22.4µM*,16.4µM*,?,14.6µM*,?
Cc1ccccc1OCC(=O)Nc1cc(C)c(O)c(-c2nc3ccccc3o2)c1,.,-14.9%,.,18.9%,.,.,.,.,.,.
O=C(CNC(=O)c1ccccc1O)N/N=C/c1cc(Br)ccc1OC(=O)/C=C/c1ccco1,-4.9%,-11.8%,-13.4,-21.6%,i,?,.,.,.,.
COC(=O)c1c(NC(NC(=O)C(C)(C)C)C(Cl)(Cl)Cl)sc2c1CCC2 (stereo not drawn),-3.7%,-1.8%,3.9,12.6µM*,i,-5.9%,9.2µM*,?,?,52.9%
CC(C)C[C@@H](CN1CCCC1CN1C(=S)NC[C@@H]1Cc1ccc(O)cc1)N1C[C@H](Cc2ccccc2)N(CC2CCCCCC2)C1=S (stereo partly drawn),23.1%,-6.8%,9.3,15.8µM*,?,-28.1%,10.3µM*,?,2.06µM*,30.8%
COc1ccc(C[C@H](N)C(=O)N[C@H]2[C@@H](O)[C@H](n3cnc4c(N(C)C)ncnc43)O[C@@H]2CO)cc1,1µM*,-79.8%,1.2,3.16µM*,0.708µM*,0.398µM*,5.17µM*,2.06µM*,2.91µM*,?
COc1cc(C2c3cc4c(cc3OC(NCc3ccccc3)C2C)OCO4)cc(OC)c1OC (stereo not drawn),-10.2%,-105.2%,-17.9,2.82µM*,?,-19.5%,7.31µM*,0.3%,?,-15.7%
CCC(C(=O)Oc1c(C(C)C)cccc1C(C)C)c1ccccc1 (stereo not drawn),14.1%,-11.4%,-27.2,?,i,0.4%,?,8.9%,20.6µM*,-14.0%
O=C(Nc1ccc2[nH]ccc2c1)c1ccccc1,-8.1%,-23.9%,?,-4.1%,i,-16.6%,.,.,.,.
COc1ccc(CNC(=O)/C=C/c2ccccc2[N+](=O)[O-])cc1,-3.1%,0.8%,-6.2,0.2%,i,.,.,.,.,.
COc1ccc(C2Nc3ccccc3C(=O)N2c2cccc3ccccc23)cc1COc1c(C)cccc1C (stereo not drawn),.,3.3%,18.8,25.0%,.,.,.,.,.,.
CC(=O)Nc1ccc(S(=O)(=O)c2ccnc3cc(Cl)ccc23)cc1,.,-74.6%,.,10µM*,i,.,23.1µM*,?,20.6µM*,14.7%
CS(=O)(=O)c1ccc2nc(NC(=O)Nc3cccc(Cl)c3)sc2c1,1.7%,-39.1%,-15.1,2.24µM*,?,-15.6%,16.4µM*,?,?,20.8%
Cc1cc(C)c2c(n1)NCCC2,.,-4.6%,.,?,.,.,.,.,.,.
CC(C)(C)n1ncc2c(=O)n(Cc3cc(F)c(F)cc3Cl)cnc21,.,6.1%,.,9.1%,.,.,.,.,.,.
CC(=O)OC[C@@H]1CN(Cc2ccccc2)C[C@H](n2cnc3c(NC4CCC4)ncnc32)O1,.,-1.7%,.,10.7%,i,-4.6%,.,.,.,.
COc1ccc(S(=O)(=O)Nc2ccccc2C(=O)Nc2nc(-c3ccc(F)cc3)cs2)cc1OC,-2.2%,-38.4%,29.5,7.08µM*,i,?,10.3µM*,?,8.2µM*,48.3%
COc1cc(/C=C2\COC/C(=C\c3cc(OC)c(OC)c(OC)c3)C2=O)cc(OC)c1OC,-12.1%,3.55µM*,?,0.631µM*,?,3.16µM*,1.3µM*,1.3µM*,1.3µM*,51.8%
Cc1ccn2c(=O)c(C(=O)Nc3ccc(F)c(C(F)(F)F)c3)cnc2c1,.,-16.4%,.,3.8%,i,2.4%,.,.,.,.
CCOC(=O)COc1ccc(S(=O)(=O)Nc2ccc(C)cc2)cc1,.,-38.5%,1.5,-37.5%,i,3.5%,.,.,.,.
CCOc1ccc(C(=O)NC(=S)Nc2cccc(NC(=O)c3ccco3)c2)cc1[N+](=O)[O-],-3.7%,-16.8%,3.4,8.91µM*,i,-26.9%,8.2µM*,-22.9%,?,-7.2%
Cc1ccc(CN2CCc3nnc(C(NC(=O)c4ccoc4)C(C)C)n3CC2)cc1C (stereo not drawn),.,.,.,.,i,.,.,.,.,.
Cc1ncoc1C(=O)Nc1nccs1,.,-3.3%,9.2,5.1%,i,1.3%,.,.,.,.
N/C(=N\OC(=O)N1CCOCC1)c1ccc(Cl)cc1,-12.6%,-18.6%,-2.4,2.5%,i,19.8%,.,.,.,.
Cc1cc(C)cc(C(=O)NC(=S)Nc2ccc(Cc3ccncc3)cc2)c1,-14.2%,-25.1%,-6.6,7.08µM*,i,-36.5%,13µM*,?,-24.0%,14.6%
Cc1cc2c(c(C)c1Cl)C(c1ccc3c(c1)OCO3)CC(c1ccccc1)O2 (stereo not drawn),.,-0.9%,-8.1,?,.,.,.,.,.,.
Cc1ccc(OCC(=O)NCCc2nc3ccccc3[nH]2)c(C)c1,-3.9%,-21.2%,0.3,-0.8%,i,-1.7%,.,.,.,.
CCn1ncc(C2=NOC(C(=O)NCC(C)C)C2)c1C (stereo not drawn),-1.3%,-4.6%,7.4,17.0%,?,-30.4%,.,.,.,.
COc1ccccc1C(=O)N[C@@H]1c2ccccc2C2(CCN(Cc3c(O)cccc3OC)CC2)[C@H]1O,.,.,.,.,i,.,.,.,.,.
Cc1cc2c(c(-c3cnccn3)c1)OC(CNC(=O)c1cc(Cl)ccc1F)C2 (stereo not drawn),.,.,.,.,i,.,.,.,.,.
